This is a sample that favours compounds with a hit; in the whole collection about 2.2% have one here.
PGC1a acetyl inh: modulators of PGC1a acetylation; U2OS PGC1a acetylation, AlphaScreen anti-acetyl-lysine; with virally co-expressed GCN5 acetyltransferase; inhibition, % at 15.6 µM; 350,000 tested, 0.17% active; AID 651687;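 active = every replicate shows inhibition of at least 40%; inconclusive = mean inhibition at least 40% but some replicate below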
C2C12 statin: suppressors of simvastatin-induced myotoxicity in C2C12 myotubes | ATP luminescence, 48 h; scaled: DMSO 0, geranylgeraniol control 100 | rescue of ATP level, % at 7.49 µM | 330,000 tested, 0.78% active;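 active = mean ATP rescue above about 67%, or every replicate alone reaching that limit, limit read from the data, passing the limit was not always enough; inconclusive = no clear call, values can overlap the other calls; inactive = mean under the limit and some replicate under it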;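 note: myotubes were challenged with 10 µM simvastatin during compound exposure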
PvdQ acylase: P. aeruginosa PvdQ acylase inhibition; AID 488965; inhibition, % at 10 µM; purified PvdQ acylase, fluorescence plate reader; 340,000 tested, 0.063% active; in the data active = inhibition above about 30%, passing the limit was not always enough; inconclusive = no clear call, values can overlap the other calls
miR-122 sensor: miR-122 inhibition in Huh7 cells; 340,000 tested, 0.3% active; AID 602342; Huh7 miR-122 Renilla luciferase sensor, 48 h; neutral wells = 0, positive control = 100; activation (reporter increase), % at 12.5 µM;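 active = mean replicate activation score at least 90 and every replicate individually at or above 90; inconclusive = only one of the two criteria met; inactive = neither criterion met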;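 note: higher luciferase means less miR-122 activity so hits act as miR-122 inhibitors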
DENV2 CPE rescue: DENV2-induced cell death inhibition; DENV2-infected cells, cytopathic effect rescue, plate reader; CPE inhibition, % at 9.99 µM; 350,000 tested, 1.7% active; in the data active = CPE inhibition above about 20%, passing the limit was not always enough; inconclusive = no clear call, values can overlap the other calls; tested in BHK-21 cells
A number is an active result; 0 = inactive; ? = inconclusive; - = no result shown.

SMILES	PGC1a acetyl inh	C2C12 statin	PvdQ acylase	miR-122 sensor	DENV2 CPE rescue
Cc1ccc(S(=O)(=O)Nc2ccc3c(c2)C(=O)N([C@H](C)CO)C[C@H](C)[C@@H](CN(C)C(=O)Nc2ccc(C(F)(F)F)cc2)OCCCC[C@H](C)O3)cc1	0	-	-	0	0
Cc1ccc(S(=O)(=O)Nc2cccc3c2O[C@@H](CN(C)S(=O)(=O)c2ccc(Cl)cc2)[C@@H](C)CN([C@@H](C)CO)C3=O)cc1	0	-	-	-	21
O=C(C[C@H]1C[C@@H]2c3cc(NC(=O)C4CCC4)ccc3O[C@@H]2[C@H](CO)O1)NCc1ccccn1	0	0	-	0	0
CCC(C)[C@H](NC(=O)Nc1ccc(C(C)=O)cc1)C(=O)OC (stereo not given in full)	0	93	0	0	-
COc1cc(O)c(C(CC(=O)N2CCCC(C)C2)c2cc(OC)c(OC)c(OC)c2)c(OC)c1 (stereo not given)	-	0	0	0	62
Cc1noc(C)c1S(=O)(=O)N1CCC(C(=O)N2CCN(c3ccccc3Cl)CC2)CC1	0	137.0	0	0	-
CNC[C@@H]1Oc2ccc(N(C)C)cc2CC(=O)N([C@@H](C)CO)C[C@H]1C	0	0	-	0	0
O=C(C[C@H]1C[C@H]2c3cc(NC(=O)c4ccc5c(c4)OCO5)ccc3O[C@H]2[C@@H](CO)O1)NCC1CC1	0	0	-	0	0
COc1cccc2oc3cc(C#Cc4ccccn4)ccc3c(=O)c12	-	-	-	-	48
Cc1ccc(S(=O)(=O)N(CC(=O)NCc2cccs2)c2ccccc2)cc1	0	0	0	0	0
CC(=O)N1[C@H](C)C=C[C@]1(Cc1ccccc1)C(=O)O	0	0	0	0	-
CO[C@@H]1CN(C)C(=O)c2ccc(NC(=O)C3CCC3)cc2OC[C@H](C)N(Cc2nccs2)C[C@H]1C	-	0	-	0	26.6
O=C(O)CCCC(=O)Nc1ccc(Br)cc1	0	0	0	0	-
C[C@@H]1CN([C@H](C)CO)C(=O)c2cc(NS(=O)(=O)c3ccc(F)cc3)ccc2O[C@@H]1CN(C)S(=O)(=O)c1cccs1	0	0	-	0	0
CN1CCCCN2[C@H](CO)[C@@H](c3ccc(-c4ccc(F)cc4)cc3)[C@@H]2C1	0	0	-	0	61
C[C@@H]1CN([C@@H](C)CO)C(=O)c2cc(NC(=O)Nc3ccc(C(F)(F)F)cc3)ccc2O[C@@H]1CN(C)C	0	0	-	0	22
CCN1C(Nc2ccccc2)=NC[C@@H]1CC(C)C	0	0	0	0	22
C[C@H](CO)N1C[C@H](C)[C@@H](CN(C)Cc2ccncc2)Oc2ccc(NC(=O)CCCCCC(=O)Nc3ccccc3N)cc2CC1=O	0	0	-	0	53
CC(C)NC(=O)Nc1ccc2c(c1)C(=O)N([C@@H](C)CO)C[C@H](C)[C@H](CN(C)S(=O)(=O)c1cn(C)cn1)OCCCC[C@H](C)O2	0	-	-	0	0
CCC(=O)N1CC2(C1)[C@@H](c1ccc(-c3ccccc3C)cc1)[C@@H](CO)N2C(=O)CC	-	-	-	-	36.8
CC=Cc1ccc2n(c1=O)C[C@@H]1[C@@H](CO)[C@H](C(=O)Nc3nccs3)N(Cc3cc(F)ccc3F)[C@H]21 (mixture of isomers)	-	0	-	-	0
Cc1ccc(S(=O)(=O)N[C@@H]2C=C[C@H](CC(=O)NCCc3ccncc3)O[C@H]2CO)cc1	0	0	-	-	0
Cc1ccc(NC(=O)CSCC(=O)NCc2ccco2)cc1	-	0	0	-	0
C[C@H](CO)N1C[C@H](C)[C@H](CN(C)C(=O)c2ccccc2)Oc2cc(/C=C/c3ccccc3)ccc2S1(=O)=O	0	0	-	0	0
C[C@H](CO)N1C[C@H](C)[C@@H](CN(C)Cc2ccccc2)Oc2ccc(NS(=O)(=O)c3ccc(Cl)cc3)cc2CC1=O	-	0	-	0	0
O=C(Nc1cccc(C(=O)O)c1)/C(=C\c1ccccc1)NC(=O)c1ccco1	0	0	-	0	26.6
Cc1ccc(-c2nn(-c3ccccc3)cc2C(=O)N2CCN(c3ccccn3)CC2)cc1	-	-	0	-	0
COc1ccc(NC2CCCN(C(=O)c3cccc(N4CCNC4=O)c3)C2)cc1 (stereo not given)	0	0	0	0	0
